# Screens (PubChem BioAssay)
# The sample as a whole holds a higher share of hits than the screen did.
# KDM5B inhibitor: blocks human KDM5B histone demethylase activity; 220,000 compounds, 2.6% hits; KDM5B demethylase, FDH-coupled NADH fluorescence (FDH is formaldehyde dehydrogenase); Potency, µM (highest dose often 57.7 µM), actives largely listed as inhibitors; Q9UGL1; active means well fitted inhibition curve with a large enough effect; further: 0% is about no effect; nearly all actives have a fitted effect of over 70% in size
# Target sequence (Q9UGL1 whole entry, looked up): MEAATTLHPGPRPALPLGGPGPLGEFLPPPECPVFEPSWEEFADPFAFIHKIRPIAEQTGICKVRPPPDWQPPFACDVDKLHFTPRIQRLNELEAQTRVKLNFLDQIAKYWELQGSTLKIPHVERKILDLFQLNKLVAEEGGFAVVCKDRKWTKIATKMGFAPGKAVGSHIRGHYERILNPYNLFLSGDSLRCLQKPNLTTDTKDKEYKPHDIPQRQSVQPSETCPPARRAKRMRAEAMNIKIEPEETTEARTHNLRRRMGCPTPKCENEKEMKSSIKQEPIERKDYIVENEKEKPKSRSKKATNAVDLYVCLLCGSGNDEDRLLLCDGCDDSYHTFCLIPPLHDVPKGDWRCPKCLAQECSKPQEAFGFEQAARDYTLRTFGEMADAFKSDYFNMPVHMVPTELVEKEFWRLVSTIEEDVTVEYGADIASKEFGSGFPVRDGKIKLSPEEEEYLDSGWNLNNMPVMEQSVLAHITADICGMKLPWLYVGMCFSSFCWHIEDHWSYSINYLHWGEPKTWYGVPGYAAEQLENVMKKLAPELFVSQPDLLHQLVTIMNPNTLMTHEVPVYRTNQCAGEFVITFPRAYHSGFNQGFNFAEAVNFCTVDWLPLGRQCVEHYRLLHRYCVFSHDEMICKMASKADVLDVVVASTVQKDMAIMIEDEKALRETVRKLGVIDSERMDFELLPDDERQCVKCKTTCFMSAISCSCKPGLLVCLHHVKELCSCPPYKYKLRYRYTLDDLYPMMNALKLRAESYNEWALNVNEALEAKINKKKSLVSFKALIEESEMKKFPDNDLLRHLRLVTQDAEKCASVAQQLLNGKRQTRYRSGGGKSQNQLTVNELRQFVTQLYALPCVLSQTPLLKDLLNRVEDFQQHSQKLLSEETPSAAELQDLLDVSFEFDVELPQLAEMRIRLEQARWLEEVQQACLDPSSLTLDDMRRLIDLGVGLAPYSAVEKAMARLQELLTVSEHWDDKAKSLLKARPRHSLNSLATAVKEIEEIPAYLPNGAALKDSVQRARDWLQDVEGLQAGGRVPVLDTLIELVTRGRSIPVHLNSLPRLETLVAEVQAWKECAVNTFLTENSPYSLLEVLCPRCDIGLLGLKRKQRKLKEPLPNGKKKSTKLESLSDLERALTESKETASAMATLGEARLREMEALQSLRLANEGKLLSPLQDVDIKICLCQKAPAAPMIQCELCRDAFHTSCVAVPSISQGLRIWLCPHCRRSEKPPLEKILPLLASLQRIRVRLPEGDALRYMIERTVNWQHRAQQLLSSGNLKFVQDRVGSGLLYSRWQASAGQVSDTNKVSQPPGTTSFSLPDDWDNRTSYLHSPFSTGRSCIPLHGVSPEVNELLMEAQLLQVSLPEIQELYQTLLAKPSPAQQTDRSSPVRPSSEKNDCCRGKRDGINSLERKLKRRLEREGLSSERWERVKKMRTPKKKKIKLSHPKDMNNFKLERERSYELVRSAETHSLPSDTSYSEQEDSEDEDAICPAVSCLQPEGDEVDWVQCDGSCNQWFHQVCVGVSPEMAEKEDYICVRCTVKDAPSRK
#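 Coupled FDH/NAD⁺ fluorescence readout. KDM5BΔAP 200 nM final; compound titration, 10 min RT preincubation; substrate mix 12.5 µM H3K4me3, 25 µM 2-OG, 50 µM Fe(II), 100 µM ascorbate, 0.25 mM NAD⁺, 0.25 U/mL FDH; ΔRFU over 30 min.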
# * = called active by the depositor; i = inactive. Potency means the concentration at half of the fitted maximal effect.
SMILES,KDM5B inhibitor
CCCCCCCCC/C=N/NC(=S)NC1CCCCC1,i
Cc1cccc(C(=O)N2CCC(Oc3ncccc3C(N)=O)C2)c1 (stereo not given),i
CN1C(=O)Cc2cc(C(=O)NC3CCCCCC3)ccc21,i
COc1ccccc1C(=O)Nc1ccc2oc(-c3ccc(F)cc3)cc(=O)c2c1,i
CCOc1ccc(-c2cc3c(=O)n(CC(=O)NCc4ccco4)ccn3n2)cc1,i
CCn1ccnc1CN(C)C(=O)c1cc(-c2cnc(C)nc2)nc2cc(F)ccc12,i
COC(=O)[C@@H]1Cc2ncn(C)c2CN1C(=O)CC(C)(C)C,i
Cc1ccc2oc(-c3cc(NC(=O)c4cc([N+](=O)[O-])ccc4N4CCOCC4)ccc3Cl)nc2c1,i
COc1ccc(N(C)C(=O)c2cc3ccccc3oc2=O)cc1OC,i
O=C(N[C@@H]1COCC[C@@H]1OCC1CC1)c1cc(-n2cccn2)ccc1Cl,i
O=C(CN1CCCc2nc(C3CC3)ncc2C1=O)NCc1ccc(OC(F)(F)F)cc1,i
Cn1cccc1C(=O)N1C[C@@H](Oc2ccccc2)C[C@H]1C(=O)N1CCOCC1,i
CCc1cccc(C)c1NC(=O)CSc1nc2ccncc2[nH]1,i
Cc1ccc(CN2CCN(C(=O)CCC3CC3)C(C)C2=O)cc1 (stereo not given),i
C=CCNC(=O)c1cccnc1N1CC2CC(C1)[C@H]1CCCC(=O)N1C2 (stereo not given in full),25.1µM*
CCOc1ccc(C(=O)N2[C@@H]3CC[C@H]2CC(NC(=O)c2ccncc2)C3)cc1OCC (stereo not given in full),i
Cc1ccccc1-c1cc(C(=O)NCc2cnn(C)c2)c2c(c1)N(C)CCO2,31.6µM*
Cc1cc(C(=O)N2CCC(NC(=O)C3CCCCC3)CC2)c2ccccc2n1,i
O=C(COc1ccccc1)N[C@H]1[C@H](O)[C@H](O)C[C@@H]1c1ccc(N2CCOCC2)nc1,31.6µM*
O=C1c2cnc(-c3ccc(F)cc3F)nc2OCCN1Cc1ccc(F)cc1F,i
CCCS(=O)(=O)N1C[C@@H](COC)[C@H](C(N)=O)C1,i
O=C1NCc2ccccc2CC12CCN(Cc1cc(F)ccc1O)CC2,i
COc1ccc(-n2nc(C3CCN(C(=O)c4ccccc4C)CC3)[nH]c2=O)cc1,i
CN(C)c1cccc(C(=O)NCC2CCN(c3cc(-c4ccc(F)cc4)[nH]n3)CC2)c1,20µM*
Cc1nn(-c2ccccc2)cc1C(=O)N1CCC(CC(=O)NCc2cccnc2)CC1,i
SMILES,KDM5B inhibitor
CCCc1nnc(NC(=O)c2cc(-c3ccncc3)nc3ccccc23)s1,i
O=C(NCc1ccccn1)c1ccc2c(c1)n(Cc1cccc(F)c1)c(=O)c1ccnn12,25.1µM*
CO[C@@H]1COCC[C@H]1NC(=O)CN(c1ccc(C)cc1)S(C)(=O)=O,i
CC(C)c1ccc(CC(=O)N2CCCc3ncc(C(=O)NCc4ccccc4)cc32)cc1,i
COc1ccc(CN2CCNc3cc(Nc4ccccc4)ncc3C2)cn1,31.6µM*
Cc1nnc(CN(C)c2ccc(-c3nc(-c4cccc(Cl)c4)no3)cn2)o1,28.2µM*
Cc1noc2c(-c3ccncc3)cc(-c3cccs3)nc12,5.62µM*
CCOC(=O)N1CCC(NC(=O)c2cc3ccc(OC)cc3[nH]2)CC1,i
CC(C)C[C@@H]1N[C@H](C(=O)NC2CCC2)Cc2cn(Cc3nccn3C)c3cccc1c23,i
O=C1c2cnc(-c3cccc(O)c3)nc2OCCN1c1cccc(C(F)(F)F)c1,i
Cc1cc(C)nc(CNC(=O)[C@H]2CCC[C@@H](O)C2)n1,i
CSc1nccc(Oc2ccccc2Cl)n1,i
O=C(NCCCN1CCOCC1)c1ccc(N2CC3CC(C2)[C@H]2CCCC(=O)N2C3)nc1 (stereo not given in full),i
COc1cccc(CC(=O)N2CC[C@H](CO)[C@H](NC(=O)C3CC3)C2)c1,i
C=CCNC(=O)C1CC(c2ccc(F)cc2)=NO1 (stereo not given),i
CC(C)(C)OC(=O)N1CCC(c2c(C(=O)NCCN3CCOCC3)cnn2-c2ccccc2)CC1,i
NC(=O)CSc1nc2ccc(NC(=O)COc3ccccc3)cc2s1,i
O=C(CSc1ccccn1)NCc1cccnc1Oc1ccccc1,i
COc1ccc(/C=C/C(=O)c2ccc(C#N)cc2)cc1F,i
O=C(c1cc(-c2ccccc2)n[nH]1)N1CCc2c(nc(-c3ccc(F)cc3)[nH]c2=O)C1,i
COc1cc(/C=C/c2cc(C(=O)O)c3ccccc3n2)ccc1OCCC(C)C,i
O=C(NCCC1CCCCC1)c1c[nH]c2ncccc12,i
CCC(C)(C)C1CCc2c(sc(NC(=O)/C=C/c3ccc(C(C)C)cc3)c2C#N)C1 (stereo not given),i
CC1(COc2ccc3[nH]ccc3c2)COc2ccc(C(=O)N3CCOCC3)cc2N1 (stereo not given),i
CNc1cc(C2CC(NS(=O)(=O)c3ccc(F)cc3)C2)nc(COC)n1 (stereo not given),i
SMILES,KDM5B inhibitor
CCCN1CCN(C(=O)Cn2nc(C)c3sc(-c4ccccc4)nc3c2=O)CC1,31.6µM*
CC1(C)CC(NC(=O)Cn2nc3c(cc2=O)CCCC3)CCO1 (stereo not given),i
COc1ccccc1C(=O)Nc1ccnn1C1CCN(c2cnccn2)CC1,28.2µM*
COC[C@@H]1CN(c2cnccn2)C[C@H]1C(=O)Nc1cccnc1,28.2µM*
O=C(c1ccc(N2CC3CC(C2)[C@H]2CCCC(=O)N2C3)nc1)N1CCN(c2ccc(F)cc2)CC1 (stereo not given in full),i
COc1cccc(CN(C(=O)COc2ccc(Cl)c(C)c2)C2CCS(=O)(=O)C2)c1 (stereo not given),i
COC(=O)c1cc(OCCOc2ccccc2Cl)cc(C(=O)OC)c1,i
Cc1cnc(C2CC2)n1C1CCCN(C(=O)CC(C)C)C1 (stereo not given),i
Cc1ccc(F)cc1S(=O)(=O)N[C@@H]1CN(c2ncccn2)C[C@H]1CN(C)C,25.1µM*
CC(C)(C)NC(=O)NC(=O)CN1CCN(S(=O)(=O)c2ccccc2)CC1,i
CC(C)NC(=O)c1nc(-c2cccc(C(F)(F)F)c2)c2cnccn12,31.6µM*
CCc1ccc(CNC(=O)Cc2c(C(=O)O)c(C)cn2C)cc1,i
CC1CCCN(CCCCNC(=O)CCc2ccc(C#N)cc2)C1 (stereo not given),i
COc1cccc(CC(=O)N2CCC3(CC2)OC(=O)N(Cc2ncccn2)C3(C)c2ccccc2)c1 (stereo not given),i
COc1ccc(-c2nc(N3CCOCC3)cc3c2CN(Cc2ccccc2)C3=O)cc1OC,i
CC(=O)N1C[C@@H]2CCCN3CCC[C@@H]([C@H]23)[C@H]1CCCC(=O)N1CCN(C)CC1,25.1µM*
COc1ccccc1C(=O)Nc1ccnn1C1CCN(C(=O)C2CCCO2)CC1 (stereo not given),i
COc1ccc(C(=O)N2CCN(c3nnc4cccc(C)n34)CC2)cc1F,28.2µM*
O=C(c1ccncc1)N1CCC(Oc2cccnc2)C1 (stereo not given),i
Cc1cc(F)ccc1NC(=O)c1ccc2c(c1)n(Cc1cccc(F)c1)c(=O)c1ccnn12,i
O=C(Cc1cccs1)N[C@H]1CCN2C(=O)N(c3ccc(Oc4ccccc4)cc3)C(=O)[C@@H]2C1,i
CN(Cc1ccccc1)Cc1cc(CC2(NCc3ccc(N(C)C)cc3)COC2)no1,i
COC(=O)CC1c2cc(OC)c(OC)cc2CCN1Cc1nc(C(C)C)no1 (stereo not given),i
CCC(Sc1nc2cc(OC)c(OC)cc2c2nc(-c3ccccc3)nn12)C(=O)Nc1cccc(C)c1 (stereo not given),i
COc1ncccc1-c1cc2c(ccn2CC2CCN(C)CC2)c(N2CCOCC2)n1,25.1µM*
CN1CCC(N[C@@H]2CCC[C@@H](C(=O)N(C)Cc3cccnc3)CC(=O)N(C)C2)CC1,i
O=C(c1cccc(F)c1)N1CCN(c2cn[nH]c(=O)c2Cl)CC1,i
